Activity calls are given as the source filed them. The calls were made as follows: active = hit-call score of the fitted dose curve at least 0.9, where 1 is the maximum; inactive = score below 0.9.
Legend:
[1] = biological target: Transcription factor E2F1 (Homo sapiens) (UniProt Q01094); assay: ATG_E2F_CIS: Attagene CIS-FACTORIAL HepG2 Assay for human E2F Transcription Factor 1 (AID 2282935); conditions: HepG2 Attagene cis-reporter, E2F reporter RNA transcripts; actives raise or lower the signal
Transcription factor E2F1 (Homo sapiens), sequence (Q01094 whole entry, looked up): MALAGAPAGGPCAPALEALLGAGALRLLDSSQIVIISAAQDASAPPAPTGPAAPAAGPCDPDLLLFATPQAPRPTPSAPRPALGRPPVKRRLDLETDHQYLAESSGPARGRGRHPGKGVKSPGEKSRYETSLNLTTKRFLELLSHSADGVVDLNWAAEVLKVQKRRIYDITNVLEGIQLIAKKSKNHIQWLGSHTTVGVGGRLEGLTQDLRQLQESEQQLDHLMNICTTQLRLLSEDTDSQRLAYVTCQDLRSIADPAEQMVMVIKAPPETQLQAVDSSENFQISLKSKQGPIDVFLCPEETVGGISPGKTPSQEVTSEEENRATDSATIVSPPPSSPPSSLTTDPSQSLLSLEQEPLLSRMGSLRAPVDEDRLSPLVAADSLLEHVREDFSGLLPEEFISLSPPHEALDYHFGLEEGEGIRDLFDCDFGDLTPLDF
Summary of the method: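 Total RNA from 24 h-treated, reporter-transfected HepG2 cells undergoes DNase I treatment, oligo(dT) reverse transcription, PCR and 6-FAM primer extension before capillary electrophoresis.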

[2] = ATG_E_Box_CIS: Attagene CIS-FACTORIAL HepG2 Assay for human Enhancer Box (E-box) (AID 2282936); conditions: HepG2 E-box cis-reporter transcription, actives raise or lower the signal
Summary of the method: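 DMSO served as negative control and baseline for bidirectional fitting. Human hepatoma HepG2 cells, transiently transfected with cis-reporter constructs, were dosed 24 h; reporter mRNA read by RT-PCR and capillary electrophoresis.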

[3] = ATG_M_61_CIS: Attagene CIS-FACTORIAL HepG2 Assay for M61 Transcription Factor (Internal Marker) (AID 2282937); conditions: HepG2 Attagene CIS-FACTORIAL M61 internal marker reporter; actives raise or lower the signal
Summary of the method: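 Multiplexed reporter mRNA assay, HepG2 human hepatoma cells, 24 h treatment. Signal: FAM-labelled, HpaI-digested RT-PCR fragments by CE. Fit: bidirectional, baseline DMSO.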

[4] = ATG_EGR_CIS: Attagene CIS-FACTORIAL HepG2 Assay for human Early Growth Response 1 (EGR1) (AID 2282938); conditions: HepG2 Attagene CIS-FACTORIAL EGR reporter mRNA; actives raise or lower the signal
Summary of the method: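 Multiplexed cis-reporter system in human hepatoma HepG2 cells, transiently transfected. Cells are dosed for 24 h; reporter transcripts are amplified, fluorescently tagged and sized by capillary electrophoresis, with DMSO as negative control.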

[5] = ATG_M_19_CIS: Attagene CIS-FACTORIAL HepG2 Assay for M19 Transcription Factor (Internal Marker) (AID 2282939); conditions: HepG2 Attagene CIS-FACTORIAL M19 internal marker reporter; actives raise or lower the signal
Summary of the method: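 Chemical-treated HepG2 (24 h) with MRTU constructs; reporter transcripts detected by fluorescent RT-PCR fragment analysis on capillary electrophoresis. Internal background marker, DMSO as baseline.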

[6] = ATG_ERE_CIS: Attagene CIS-FACTORIAL HepG2 Assay for Estrogen Response Element (ERE) (AID 2282940); conditions: HepG2 ERE cis-reporter, Attagene RNA transcript; actives raise or lower the signal
Summary of the method: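 Human liver cells (HepG2) bearing transiently transfected, promoter-regulated reporter units were exposed 24 h. Reporter mRNA induction was detected by capillary electrophoresis of labelled RT-PCR products and fitted bidirectionally to DMSO.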

[7] = ATG_Ets_CIS: Attagene CIS-FACTORIAL HepG2 Assay for human Erythroblast Transformation Specific (ETS) (AID 2282941); conditions: HepG2 ETS cis-reporter transcription, actives raise or lower the signal
Summary of the method: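 HepG2 cells transiently transfected with cis-promoter reporter transcription units were dosed for 24 h; reporter mRNA was measured by RT-PCR, 6-FAM primer extension, HpaI digestion and capillary electrophoresis, with bidirectional fitting against DMSO baseline.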

[8] = biological target: Hepatocyte nuclear factor 3-beta (Homo sapiens) (UniProt Q9Y261); assay: ATG_FoxA2_CIS: Attagene CIS-FACTORIAL HepG2 Assay for human Forkhead box A2 (FOXA2) (AID 2282942); conditions: HepG2 cis-reporter transcription factor activity, 24 h; actives raise or lower the signal
Hepatocyte nuclear factor 3-beta (Homo sapiens), sequence (Q9Y261 whole entry, looked up): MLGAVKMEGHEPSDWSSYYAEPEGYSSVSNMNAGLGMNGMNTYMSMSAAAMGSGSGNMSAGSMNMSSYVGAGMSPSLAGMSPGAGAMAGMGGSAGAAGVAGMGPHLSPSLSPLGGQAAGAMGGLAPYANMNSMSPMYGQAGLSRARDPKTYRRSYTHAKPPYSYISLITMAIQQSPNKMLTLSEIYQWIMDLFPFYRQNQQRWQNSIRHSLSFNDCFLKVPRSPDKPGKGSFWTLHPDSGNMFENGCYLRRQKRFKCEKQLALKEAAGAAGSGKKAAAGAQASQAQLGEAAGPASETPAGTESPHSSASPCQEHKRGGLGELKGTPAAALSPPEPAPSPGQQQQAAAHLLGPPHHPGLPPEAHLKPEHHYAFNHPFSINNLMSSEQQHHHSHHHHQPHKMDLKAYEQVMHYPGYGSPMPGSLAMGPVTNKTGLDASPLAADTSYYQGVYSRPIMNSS
Summary of the method: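 Multiplexed cis-element reporter assay in transiently transfected HepG2. Twenty-four hours post-dosing, RNA was reverse-transcribed, amplified, FAM-labelled, HpaI-digested and separated by CE. Activity gain or loss relative to DMSO.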

[9] = ATG_FoxO_CIS: Attagene CIS-FACTORIAL HepG2 Assay for human Forkhead box O (FoxO) (AID 2282943); conditions: HepG2 Attagene cis-reporter, FoxO element, mRNA; actives raise or lower the signal
Summary of the method: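 Human hepatoma HepG2 cells carry transiently introduced reporter transcription units controlled by cis promoter elements. Chemical treatment lasted 24 h, and mRNA signal was compared with DMSO.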

[10] = ATG_GATA_CIS: Attagene CIS-FACTORIAL HepG2 Assay for human GATA Binding Protein (AID 2282944); conditions: HepG2 GATA cis-element reporter, Attagene multiplex mRNA; actives raise or lower the signal
Summary of the method: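 Transfected cis-reporter HepG2 cells were treated with chemicals for 24 hours. Total RNA was then converted to cDNA, amplified with reporter-specific primers and analysed by fluorescent capillary electrophoresis, using DMSO-treated wells as baseline.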

Measured: AC50

CC1=CCC(=C(C)C)CC1
active: [6] 60 µM
not listed: [10]
inactive: all other assays above

C1=COCCC1
not listed: [10]
inactive: all other assays above

CCC(C)(C)C1CCC(=O)CC1
active: [6] 16.7 µM
inactive: all other assays above

CCOC(=O)CC(C)C
inactive: all assays above

CCCCOC(=O)C(C)OC(=O)CCC (configuration not stated)
inactive: all assays above

NC(=O)c1cccnc1
inactive: all assays above

CCCO
inactive: all assays above

NCCN1CCNCC1
active: [6] 32.5 µM
not listed: [10]
inactive: all other assays above

CC(=O)Nc1cc(S(=O)(=O)O)cc2cc(S(=O)(=O)O)c(N=Nc3ccccc3)c(O)c12
inactive: all assays above

C[C@H](CCC(=O)O)[C@H]1CC[C@H]2[C@@H]3CC[C@@H]4C[C@H](O)CC[C@]4(C)[C@H]3CC[C@]12C
active: [1] 25.3 µM | [2] 64.2 µM | [4] 25.2 µM | [5] 169 µM | [8] 170 µM
inactive: all other assays above

CC(C)=CC(=O)O
active: [6] 7.06 µM
inactive: all other assays above

c1ccc(OCCOc2ccccc2)cc1
inactive: all assays above

CCCCOCC(C)OCC(C)O (configuration not stated)
inactive: all assays above

CC(C)C(=O)OCC=Cc1ccccc1
inactive: all assays above

OC[C@@H](O)[C@H](O)[C@@H](O)[C@@H](O)CO
active: [6] 30.1 µM
inactive: all other assays above

CCOC(=O)COC(=O)c1ccccc1C(=O)OCC
inactive: all assays above

[Na+]
inactive: all assays above

O=C(O)c1cccc(Cl)n1
inactive: all assays above

CCCC1CCC(=O)CC1
inactive: all assays above

CCCCCC1CCC(=O)O1 (configuration not stated)
inactive: all assays above

CCCCCCOc1ccc(O)cc1
active: [6] 2.79 µM
inactive: all other assays above

CCC(=O)OCC=Cc1ccccc1
inactive: all assays above

C=CC(C)(CCC=C(C)C)OC(=O)CC (configuration not stated)
inactive: all assays above

ClCCOCCOCCCl
inactive: all assays above

[Cl][Dy]([Cl])[Cl]
inactive: all assays above

CC/C=C\CCOC(=O)C(C)C
inactive: all assays above
